# TDP1 cell CPT: growth inhibition of DT40 Tdp1-/-;hTDP1 cells with camptothecin (screen for TDP1 inhibitors); Potency, µM (series often up to 46.2 µM), actives largely listed as inhibitors; chicken DT40 Tdp1-/-;hTDP1 cells + 20 nM CPT, ATP luminescence, 48 h; 420,000 compounds, 12% hits; note: nearly all actives have a fitted effect of over 55% in size
#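 Chicken DT40 Tdp1-/- cells complemented with human TDP1, 400 cells/well, exposed to compounds plus 20 nM camptothecin for at least 48 h at 37 C; viability read as ATP content by CellTiter-Glo luminescence.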
# VP16 counter: counter-screen for ROR gamma inhibitors: Gal4-VP16 reporter; Drosophila S2 Gal4-VP16 UAS-luciferase, luminescence, 20 h; Potency, µM (top dose mostly 53.6 µM), most hits filed as inhibitors; 310,000 compounds, 3.5% hits;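 note: Gal4-VP16 expression switched on by copper sulfate through the metallothionein promoter; nearly all actives have a fitted effect of over 50% in size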
# TDP1 cell noCPT: qHTS for Inhibitors of human tyrosyl-DNA phosphodiesterase 1 (TDP1): qHTS in cells in absence of CPT. DT40 Tdp1-/- hTDP1 cells, no CPT, ATP luminescence, 48 h. Potency, µM (titrated, usually from 46.2 µM), usual class: inhibitors. 420,000 compounds, 15% hits. AID 686978, 2013; note: nearly all actives have a fitted effect of over 55% in size
#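 No-CPT arm: Tdp1-/-;hTDP1 DT40 cells (400/well) plus compounds, incubated ≥48 hr at 37 °C. Readout CellTiter-Glo luminescence.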
# RORgamma inh: ROR gamma (mouse) transcription inhibition. Drosophila S2 Gal4-RORgamma UAS-luciferase reporter, 20 h. Potency, µM (titrated, usually from 53.6 µM), most hits filed as inhibitors. 310,000 compounds, 5.4% hits. P51450; note: nearly all actives have a fitted effect of over 60% in size
#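 Drosophila Schneider cells stably carrying a metallothionein-driven Gal4 DBD–ROR gamma fusion and a UAS-Photinus luciferase reporter were exposed to compound for 1 hr, then induced with copper sulfate (700 uM final) for 20 hr at ambient temperature before luminescence reading.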
# TDP1 block: inhibitors of human tyrosyl-DNA phosphodiesterase TDP1 | recombinant TDP1, AlphaScreen DNA substrate cleavage | AID 485290 | Potency, µM (top dose mostly 130 µM), usual class: inhibitors | 350,000 compounds, 0.28% hits; note: nearly all actives have a fitted effect of over 40% in size
# Target sequence (Q9NUW8 whole entry, looked up): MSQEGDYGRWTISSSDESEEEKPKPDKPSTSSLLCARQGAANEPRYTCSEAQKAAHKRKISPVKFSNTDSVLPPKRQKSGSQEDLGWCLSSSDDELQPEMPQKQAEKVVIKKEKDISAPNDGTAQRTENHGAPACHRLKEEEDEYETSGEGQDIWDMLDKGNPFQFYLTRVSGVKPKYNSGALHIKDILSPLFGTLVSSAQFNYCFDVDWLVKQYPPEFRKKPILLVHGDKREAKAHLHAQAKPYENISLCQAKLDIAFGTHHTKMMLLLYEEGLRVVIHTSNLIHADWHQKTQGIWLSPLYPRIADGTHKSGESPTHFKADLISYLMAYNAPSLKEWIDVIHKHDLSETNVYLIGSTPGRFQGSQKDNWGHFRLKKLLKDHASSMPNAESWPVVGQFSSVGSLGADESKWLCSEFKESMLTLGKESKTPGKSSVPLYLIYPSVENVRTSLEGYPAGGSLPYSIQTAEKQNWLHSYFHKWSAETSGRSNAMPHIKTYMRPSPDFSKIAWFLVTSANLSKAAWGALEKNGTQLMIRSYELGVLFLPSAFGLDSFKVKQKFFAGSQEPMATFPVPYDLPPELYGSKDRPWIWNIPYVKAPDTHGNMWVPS
#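 Signal: AlphaScreen proximity between streptavidin donor and anti-FITC acceptor beads on intact substrate. Reaction: Tdp1 1 nM, substrate 15 nM final, 5 min RT after 15 min compound preincubation.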
# Hits are given with their value; 0 = inactive; ? = inconclusive; - = no result given; [ ] = another dose, or the depositor's remark. The list is not random: actives were taken first. Their share in the collection is about 19%. Calls come from the whole dose curve; as a rule, active = well fitted curve in the direction sought with a large enough effect; inconclusive = small, poorly fitted or top-dose-only effect, or another doubt; inactive = no such curve, though single readings can be large; an effect the other way counts as inactive or inconclusive.
SMILES,TDP1 cell CPT,VP16 counter,TDP1 cell noCPT,RORgamma inh,TDP1 block
Cc1ccc(CSc2c(C)cnc3c2c(=O)n(C)c(=O)n3C)cc1,23µM,-,?,-,0
CSc1ccc(C2c3[nH]c4ccccc4c3CCN2C(=O)CCc2ccccc2)cc1 (configuration not stated),0,-,0,-,0
C/C(=N\O)c1ccco1,0,-,0,-,0
CCOc1cc2c(C#N)c(N3CCCCC3)nc(N)c2c(N)n1,?,0,?,0,0
Nc1ccc(-c2n[nH]c(=O)c3ccccc23)cc1N,0.461µM,0,?,0,0
O=C(CCCCl)NC(=S)Nc1ccc(N2CCOCC2)cc1,0,?,0,2.24µM,0
COc1cc2ncnc(NCc3ccccc3C)c2cc1OC,?,0,?,0,0
COc1ccc2sc(-c3ccc(N(C)C)cc3)c(C#Cc3cncn3C)c2c1,5.8µM,-,5.8µM,-,0
CCOc1ccc(N2CC(c3nc4ccccc4n3CCCOc3ccc(OC)cc3)CC2=O)cc1 (configuration not stated),?,-,8.2µM,-,0
CN1CCN(C2Cc3ccccc3Sc3cc(C(F)(F)F)ccc32)CC1 (configuration not stated),?,-,16.4µM,-,-
Cc1nc(Nc2ccc(O)cc2)c2c3c(sc2n1)CCCC3,?,0,?,0,0
CCCOc1ccc(NC(=O)CC2C(=O)N(c3cccc(OC)c3)C(=O)N2Cc2cccs2)cc1 (configuration not stated),?,-,20.6µM,-,0
C/C(=N\Nc1ncc(Cl)cc1Cl)c1ccccn1,18.4µM,14.1µM,0.0259µM,0.708µM,0
Cc1ccc(-c2nnc(Nc3ccc(CC(N)=O)cc3)c3ccccc23)cc1S(=O)(=O)NCCO,0,0,0,0,-
CCCOc1c(Cl)cc(C(=O)NC)cc1OC,0,0[10 µM],0,0,0
CCCCNC(=O)/C(C#N)=C/c1cccnc1,0,0,?,0,0
CCc1ccccc1Nc1ncnc2c1cnn2-c1ccc(C)cc1C,?,-,18µM,-,0
CC[C@]12c3[nH]c4cc(-c5ccco5)ccc4c3CCN1C(=O)[C@@H](CC(=O)NCc1ccc(OC)c(OC)c1)C[C@@H]2C(=O)N1CCN(C(=O)C2CC2)CC1,?,-,?,-,0
Cc1ccc(CNC(=O)c2cn(C3CCCCC3)c(=O)c3c2c2ccccc2n3C)o1,12µM,0,16µM,0,0
CCNC(=S)NCc1ccc2c(c1)OCO2,0,0,0,0,0
CCSc1nnc(-c2ccc(C)cc2)c2ccccc12,?,0,16µM,0,0
CCCCCOc1ccc(/C=C/c2c([N+](=O)[O-])c(=O)n(C)c(=O)n2C)cc1,18µM,0,21µM,0,-
Cc1oc2ncnc(N3CCCCC3)c2c1C(=O)N1CCN(c2cccc(C(F)(F)F)c2)CC1,16.4µM,-,13µM,-,0
CCN1C[C@@H]2[C@@H]3C(=O)N(Cc4ccccc4)C(=O)[C@@H]3[C@](C)(C1=O)N2C(=O)c1ccccc1,0,-,0,-,-
O=S(=O)(c1cccc(F)c1)N1CCN(S(=O)(=O)c2ccc3c(c2)OCCO3)CC1,-,-,-,-,0
SMILES,TDP1 cell CPT,VP16 counter,TDP1 cell noCPT,RORgamma inh,TDP1 block
COc1ccc(N2CCN(S(=O)(=O)c3ccc(-c4cc(C)no4)s3)CC2)cc1,0,0,0,0,0
C/C(=N\NC(=O)NC1CCCCC1)c1ccco1,0,0,0,0,0
CCc1ccc(NC(=O)c2ccc3c(c2)CCN3S(C)(=O)=O)cc1,?,-,26µM,-,-
CC(CC(=O)N(C)C1CCCCC1)S(=O)(=O)c1ccc2c(c1)NC(=O)CO2 (configuration not stated),0,0,0,0,0
Cc1cc(NC(=O)c2cn(C3CCCCC3)c(=O)c3c2c2ccccc2n3C)no1,?,0,23µM,0,0
O=C(OCC(=O)N1CCN(c2ccccc2)CC1)c1ccc(Cl)nc1,0,-,?,-,0
O=C(NCCc1nc2ccccc2n1Cc1ccc(Cl)cc1Cl)c1ccco1,1.8µM,-,1.8µM,-,0
CN(Cc1ccccc1)C(=O)C1CCCN1S(=O)(=O)c1ccc(Cl)cc1 (configuration not stated),?,-,0,-,0
CCCCC(=O)N(C)c1c(CC)nc2c(OCCC)cccn12,0,-,0,-,-
CCOC(=O)c1c(NC(=O)C(C)Sc2cn(CCNC(=O)c3ccc(OC)cc3)c3ccccc23)sc2c1CCC2 (configuration not stated),21µM,-,?,-,0
CCc1ccc2c(c1)cc(CN(C(=S)Nc1cccc(C)c1)C1CC1)c1nnnn12,?,0,?,6.31µM,0
NC(=O)CSc1ccc(S(=O)(=O)N2CCCCC2)cn1,0,-,0,-,0
Cc1ccc(OCC(=O)Nc2ccc(O)c(-c3nc4ccccc4o3)c2)cc1,11.6µM,0,?,0,0
CCCNc1ccc(-c2nc(-c3ccco3)no2)cc1[N+](=O)[O-],0,-,0,-,0
O=c1ccc(-c2ccccc2)nn1Cc1ccccc1F,0,0,0,?,0
COc1cccc(OCC(=O)NNC(=O)C(=O)Nc2ccc(OC)cc2OC)c1,?,0,0,0,0
CCC(Oc1ccccc1)C(=O)Nc1nnc(S(=O)(=O)N(CC)CC)s1 (configuration not stated),0,-,0,-,0
COc1cc(C2C3=C(CC(C)(C)CC3=O)N(C)C3=C2C(=O)CC(C)(C)C3)ccc1O,0,0,0,0,0
CCn1cc(Br)c(C(=O)Nc2sc3c(c2C(N)=O)CCCC3)n1,0,0,0,0,0
CC1CN(c2ccc([N+](=O)[O-])cc2C#N)CC(C)O1 (configuration not stated),0,0,0,0,0
CC1(C(=O)NCc2cccnc2)Cc2c(-c3cccc(C(F)(F)F)c3)ccnc2O1 (configuration not stated),23.1µM,-,20.6µM,-,-
CN(C)S(=O)(=O)c1ccc2[nH]cc(/C=C/c3nc4ccccc4c(=O)n3-c3ccccc3)c2c1,5.8µM,0,5.2µM,0,0
Cc1cc(C)c(NC(=O)/C(C#N)=C/c2ccc(OCc3ccc(F)cc3)cc2)c(C)c1,2.6µM,0,6.5µM,0,0
O=C(N/N=C/c1ccc2ncccc2c1)c1ccco1,0,?,0,7.9µM,0
CC(=O)Nc1nc2ccccc2n1CCOc1ccccc1,?,0,?,0,0
COc1ccc(-c2noc(N3CCC(C(=O)N(C)c4ccccc4)CC3)n2)cc1,?,0,29µM,0,-
COC(=O)/C=C1\S/C(=N/N=C/c2ccc(Cl)cc2)NC1=O,0,0,0,0,0
CCOC(=O)N1CCC(NC(=O)C2CCN(c3nc(-c4ccc(OC)cc4)no3)CC2)CC1,?,0,4.1µM,0,0
COc1ccc(-n2nnnc2SCC(=O)Nc2ccc3c(c2)OCCO3)c(OC)c1,13µM,?,23µM,0,0

# Bioassay records deposited in PubChem by National Center for Advancing Translational Sciences (NCATS).
